Screening results as filed in PubChem BioAssay.
Tb PYK inh: qHTS of Trypanosoma Brucei Inhibitors | pyruvate kinase (Trypanosoma brucei), Q57TT1 | TbPYK enzyme, Kinase-Glo Plus ATP luminescence, 45 min | Potency, µM (series often up to 76.8 µM), usual class: inhibitors | 0.12% of 410,000 active; note: nearly all actives have a fitted effect of over 50% in size
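Quantitative HTS: titrated library compounds versus trypanosomal pyruvate kinase in TEA buffer (pH 7.2) containing KCl, MgCl2, BSA and Tween-20. Reactions were initiated with ADP, 130 uM final. Kinase-Glo Plus luminescence was read after 45 min at RT.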
LmPK inh: qHTS Assay for Inhibitors of Leishmania Mexicana Pyruvate Kinase (LmPK); Q27686; purified LmPK, Kinase-Glo ATP luminescence, 1 h; Potency, µM (top dose mostly 57.5 µM), hits mostly inhibitors; 0.37% of 290,000 active; AID 1721, 2009
Target sequence (Q27686 whole entry, looked up): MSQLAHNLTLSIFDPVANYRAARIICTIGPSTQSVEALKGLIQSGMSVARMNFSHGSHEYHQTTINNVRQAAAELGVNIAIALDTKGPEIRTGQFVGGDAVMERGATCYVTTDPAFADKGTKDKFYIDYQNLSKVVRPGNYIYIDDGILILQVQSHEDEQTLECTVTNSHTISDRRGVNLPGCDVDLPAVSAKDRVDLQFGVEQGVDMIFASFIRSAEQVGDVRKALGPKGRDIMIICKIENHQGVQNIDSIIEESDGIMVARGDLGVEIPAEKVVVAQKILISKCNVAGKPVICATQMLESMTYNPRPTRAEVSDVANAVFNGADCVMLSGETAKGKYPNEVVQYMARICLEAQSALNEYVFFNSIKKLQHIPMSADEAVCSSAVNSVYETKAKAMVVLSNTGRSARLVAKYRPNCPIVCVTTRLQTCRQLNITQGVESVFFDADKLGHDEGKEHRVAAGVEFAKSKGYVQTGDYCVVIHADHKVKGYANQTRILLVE
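0.1 nM LmPK, 0.5 mM PEP, 0.1 mM ADP; 50 mM imidazole pH 7.2, 7 mM MgCl2, 50 mM KCl; 1 h RT. Kinase-Glo luminescence readout, normalized to no-enzyme (full inhibition) and uninhibited wells.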
Sm TGR inh: qHTS Assay for the Inhibitors of Schistosoma Mansoni Peroxiredoxins | Schistosoma mansoni thioredoxin glutathione reductase (TGR), Q962Y6 | purified TGR, DTNB reduction, TNB absorbance 405 nm | Potency, µM (titrated, usually from 114 µM), most hits filed as inhibitors | 3% of 360,000 active | AID 485364, 2010; note: nearly all actives have a fitted effect of over 60% in size
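TGR 20 nM + NADPH 100 uM (dispensed conc.), cpd preinc 15 min RT; start with NADPH (500 uM addition) then DTNB (15 mM addition). Kinetic TNB absorbance, 405 nm filter. Four-parameter Hill fit across titration.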
RE007 growth inh: qHTS Assay for Inhibitors of the HIV-1 protein Vpr; 0.21% of 360,000 active; AID 651644, 2012; Potency, µM (series often up to 92.2 µM), usual class: inhibitors; S. pombe RE007 Vpr strain, BacTiter-Glo ATP luminescence, 24 h; active = well fitted falling curve with a large enough effect; inconclusive = small, poorly fitted or top-dose-only effect; inactive = no such curve, though single readings can be large or run the other way; note: nearly all actives have a fitted effect of over 50% in size
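Fission yeast RE007 carrying one integrated HIV-1 vpr copy, seeded at OD 0.01 in PMG+AL medium with 23 nL pinned compound. Grown 24 h at 30 degrees; viability read by BacTiter-Glo luminescence after 5 min.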
Large screens that a line does not name were inactive. Rows were chosen to be rich in hits. Some 3% of all compounds tested hit in one or more screens of this group. Unless noted, calls come from the whole dose curve; as a rule, active = well fitted curve in the direction sought with a large enough effect; inconclusive = small, poorly fitted or top-dose-only effect, or another doubt; inactive = no such curve, though single readings can be large; an effect the other way counts as inactive or inconclusive.

Cc1ccc(/C=C/C(=O)c2ccccc(=O)c2O)c(C)c1	Sm TGR inh 14.1µM, RE007 growth inh inconclusive
Cc1cc(-c2ccc(S(=O)(=O)Nc3cccc(Cl)c3C)cc2)on1	none (no result: LmPK inh, RE007 growth inh)
O=C1C(c2c(O)[nH]c3ccccc23)=Nc2ccccc21	LmPK inh inconclusive
S=C(NCc1ccncc1)Nc1ccc(Br)cc1	Sm TGR inh 28.2µM
Cc1cccc(C)c1N1C(=O)CC(N(O)c2ccccc2)C1=O (stereo not given)	Sm TGR inh 14µM
CC(=O)OCC12CC(OC(=O)CC(C)C)C(C)=CC1OC1C(O)C(OC(C)=O)C2(C)C12CO2 (stereo not given)	RE007 growth inh 5.6µM (no result: LmPK inh, Sm TGR inh)
CC[C@H](c1ccccc1)c1noc(CCN(CC)CC)n1	none (no result: LmPK inh, Sm TGR inh, RE007 growth inh)
CN=c1sc(C(=O)Nc2cccc(Cl)c2)cc(=O)n1C	Tb PYK inh 20µM
CN(C)CCCNCC(=O)c1c(-c2ccccc2)n(C)c2ccccc12	Sm TGR inh 50.1µM
Cc1cc(C)n(C(=O)CNC(=O)c2cccc(Br)c2)n1	none
O=C1CC(N2CCN(c3ccccc3Cl)CC2)C(=O)N1c1ccccc1 (stereo not given)	Sm TGR inh 44.7µM, RE007 growth inh inconclusive
O=C(C1=C[C@@H](c2ccc(Br)cc2)C[C@@H](OCCCCO)O1)N1CCN(Cc2ccc3c(c2)OCO3)CC1	none
Cn1c(=O)c([N+](=O)[O-])c(-n2ccnc2)c2ccccc21	Sm TGR inh 35µM
CCOc1ccc(NC(=O)c2sc3nc4n(c(=O)c3c2C)CCCC4)cc1	Sm TGR inh 32µM (no result: LmPK inh, RE007 growth inh)
CCOC(=O)c1ccc(N2C(=O)C3C(C2=O)C(C(=O)c2ccc(Cl)cc2)N2CCCC32)cc1 (stereo not given)	Sm TGR inh 15.8µM, RE007 growth inh inconclusive
O=C(N/N=C/c1c(O)n(C2CCCCC2)c(=S)[nH]c1=O)c1ccccc1	none
CC(CC(=O)Nc1ccc2c(c1)c(=O)n(C)n2-c1ccccc1F)c1ccccc1 (stereo not given)	none (no result: LmPK inh, Sm TGR inh)
CCCCCC#CCC#CCC#CCC#CCCCC(=O)O	Sm TGR inh 20µM (no result: Tb PYK inh, RE007 growth inh)
Cc1cccc(N2CCN(C(=O)C3CCCN(S(=O)(=O)c4ccc5c(c4)oc(=O)n5C)C3)CC2)c1C (stereo not given)	none (no result: LmPK inh, RE007 growth inh)
Cc1cccc(NC(=O)c2cc(S(=O)(=O)NCc3ccc4c(c3)OCO4)ccc2F)c1C	none (no result: LmPK inh, RE007 growth inh)
Cc1cc2ncc(C(=O)Nc3ccsc3C(=O)O)c(C)n2n1	Tb PYK inh inconclusive, LmPK inh 25µM
CC1(C)CC(=O)C2=C(C1)OC(N)=C(C#N)C2c1ccc[nH]1 (stereo not given)	Sm TGR inh 18µM
Cc1ccc(S(=O)(=O)N2CCCCC2C(=O)NCc2ccco2)cc1 (stereo not given)	Sm TGR inh 20µM
CN(C(=O)CC1C(=O)NCCN1Cc1c(F)cccc1Cl)C1CCOCC1 (stereo not given)	Sm TGR inh 50.1µM
C/C=C\C=C/C(=O)Nc1cccc(C2=NOC3(C2)C[C@@H](C(N)=O)N(C(=O)CCCCC)C3)c1 (stereo not given in full)	Tb PYK inh inconclusive, Sm TGR inh 2.51µM
CC1Cc2cc(S(=O)(=O)CCC(=O)NCc3ccco3)ccc2N1C(=O)C1CC1 (stereo not given)	Sm TGR inh 39.8µM
Cc1c(Cl)cccc1N1C(=O)CC(N(O)c2ccccc2)C1=O (stereo not given)	Sm TGR inh 13µM
COc1cccc(-c2nc(-c3ccc4c(c3)-c3ccccc3S4(=O)=O)c(-c3ccccc3)[nH]2)c1OC	Sm TGR inh inconclusive
O=C(Nc1ccc(F)c(Cl)c1)C1CCN(S(=O)(=O)c2ccc3c(c2)CCCN3C(=O)C2CCC2)CC1	none (no result: LmPK inh, RE007 growth inh)
CCN(CC)CCOc1ccc(-c2nc3cc(Cl)ccc3s2)cc1	none (no result: LmPK inh, Sm TGR inh, RE007 growth inh)
CC(=O)C(=Cc1ccc(O)cc1)C(C)=O	Sm TGR inh 44.7µM (no result: RE007 growth inh)
COc1ccc(-c2nc(CSCC(=O)N3CCC(C(N)=O)CC3)c(C)o2)cc1OC	none
CN(CCCC1CCCC1)C(=O)CC1C(=O)NCCN1Cc1ccc(F)cc1 (stereo not given)	Sm TGR inh 28µM
COc1ccc2nc(N3C(=O)C(O)=C(C(=O)c4ccco4)C3c3ccc(C)o3)sc2c1 (stereo not given)	Sm TGR inh 31.6µM (no result: LmPK inh)
O=C(CC1C(=O)NCCN1Cc1cccc(Oc2ccccc2)c1)NCC1CCOCC1 (stereo not given)	none (no result: Sm TGR inh)
O=C(COC(=O)/C=C/c1ccco1)Nc1ccc(F)cc1Cl	Sm TGR inh 31.6µM
O=C(O)c1cccc(N2C(=O)c3ccc(C(=O)c4cccc([N+](=O)[O-])c4)cc3C2=O)c1	Sm TGR inh 50.1µM
Cc1cc(C(=O)NNc2ccc(Cl)cc2)no1	none
Cc1ccc(CNC(=O)C2CCN(S(=O)(=O)c3ccc4c(c3)CC(C)N4C(=O)C3CCC3)CC2)o1 (stereo not given)	Sm TGR inh 39.8µM
COC(=O)C1=C(O)/C(=C\c2cc(C)n(-c3ccccc3C)c2C)N=C1C	Sm TGR inh 25µM
O=C(Nc1nc(-c2ccco2)c(-c2ccco2)s1)c1ccc(F)cc1F	Tb PYK inh inconclusive, Sm TGR inh 10µM (no result: LmPK inh)
CCN(C(=O)CCS(=O)(=O)c1cc2[nH]c(=O)c(=O)[nH]c2cc1C)c1ccccc1	none (no result: LmPK inh, RE007 growth inh)
CC(C)C[C@H](NC(=O)[C@H](CCc1ccccc1)NC(=O)CN1CCOCC1)C(=O)N[C@@H](Cc1ccccc1)C(=O)N[C@@H](CC(C)C)C(=O)[C@@]1(C)CO1	none (no result: LmPK inh, Sm TGR inh, RE007 growth inh)
O=C(/C=C/c1ccccc1Cl)c1ccccc(=O)c1O	Sm TGR inh 4.47µM
Cc1ccc(C(=O)N/C(=C\c2ccc(-c3ccccc3[N+](=O)[O-])o2)C(=O)NCCCN(C)C)cc1	Sm TGR inh 8.9µM
COc1ccc(-c2n[nH]c(=S)n2-c2ccccc2C)cc1	Tb PYK inh inconclusive, LmPK inh 28.2µM
CC(=O)c1sc(NC(=O)CCc2ccccc2)nc1C	none (no result: LmPK inh, Sm TGR inh)
O=C1CC(N2CCN(c3ccc(Cl)cc3)CC2)C(=O)N1c1ccccc1 (stereo not given)	Sm TGR inh inconclusive, RE007 growth inh inconclusive
COc1cc(-c2nc(-c3ccccn3)no2)cc(OC)c1OC	none
CN1[C@@H]2CC(OC(=O)[C@@H](CO)c3ccccc3)C[C@@H]1[C@H]1O[C@H]12 (stereo not given in full)	none (no result: LmPK inh, Sm TGR inh, RE007 growth inh)
COc1ccc(Cn2c(C)nc3c(c2=O)c2nc4ccccc4nc2n3Cc2ccco2)cc1	none (no result: LmPK inh, Sm TGR inh)
Cc1ccccc1-n1c(-c2ccc3ccccc3n2)n[nH]c1=S	Tb PYK inh inconclusive, LmPK inh 17.8µM
O=C(/C=C/c1ccc([N+](=O)[O-])cc1)c1ccccc(=O)c1O	none (no result: LmPK inh, Sm TGR inh)
COC(=O)C1=C(C)NC(=O)/C1=C\c1cc(C)n(-c2ccccc2)c1C	Sm TGR inh 28µM, RE007 growth inh inconclusive
COc1cccc(OC)c1C(=O)Nc1ccc(S(=O)(=O)N2CCCCC2)cc1	none
COc1ccc(NC(=O)c2noc3c2CCC3)cc1	LmPK inh 15.8µM, RE007 growth inh 39.8µM
CCCCN(C(=O)Cc1coc2cc(C)c(C)cc12)c1c(N)n(Cc2ccccc2)c(=O)[nH]c1=O	none (no result: LmPK inh)
CCC1([N+](=O)[O-])COC(c2ccc(OC)cc2)OC1 (stereo not given)	none (no result: LmPK inh, Sm TGR inh)
CCOC(=O)c1ccc(NC(=O)Cn2nnc(-c3ccccc3F)n2)cc1	none
NN/C(=C\[N+](=O)[O-])Nc1ccccc1	Sm TGR inh 22µM
CN(CC1CCOCC1)C(=O)CC1C(=O)NCCN1Cc1ccccc1F (stereo not given)	Sm TGR inh inconclusive
O=C(c1ccco1)N1CCc2ccccc21	none
CC(C)c1onc(-c2c(Cl)cccc2Cl)c1COc1ccc(/C=C/c2cccc(C(=O)O)c2)c(Cl)c1	none (no result: LmPK inh, Sm TGR inh, RE007 growth inh)
CC[N+]1(C)CCC(=C2c3ccccc3CC(=O)c3sccc32)CC1 (stereo not given)	none
